Reference: article PMC11062922 (Nature Chemical Biology, 2023)
Like-named read-outs stand apart in the source and are kept apart here.

Assays:
Parameters in all cases: species or system human, MV4-11 + K-562 + COLO205 + SK-N-BE2 + OVCAR-8
[1] = system: ATM; conditions: read-out: apparent Kd, n = 1
[2] = system: EPHB2; conditions: read-out: apparent Kd; compound concentrations: 100 nM and 1000 nM (sheet 'Samples'), CATDS: 5.4073383937865198E-2; n = 1
[3] = system: EPHB4; conditions: read-out: apparent Kd; compound concentrations: 100 nM and 1000 nM (sheet 'Samples'), CATDS: 6.1726409917068299E-2; n = 1
[4] = system: ERCC2; conditions: read-out: apparent Kd; compound concentrations: 100 nM and 1000 nM (sheet 'Samples'), CATDS: 5.5764348636942303E-2; n = 1
[5] = system: GAK; conditions: read-out: apparent Kd, n = 1
[6] = system: MAPK11; conditions: read-out: apparent Kd, n = 1
[7] = system: MAPK9; conditions: read-out: apparent Kd, n = 1
[8] = system: PIK3CD; conditions: read-out: apparent Kd, n = 1
[9] = system: PRKAG1; conditions: read-out: apparent Kd, n = 1
[10] = system: PRKCQ; conditions: read-out: apparent Kd; compound concentrations: 100 nM and 1000 nM (sheet 'Samples'), CATDS: 0.173893551056024; n = 1
[11] = system: RPS6KA6; conditions: read-out: apparent Kd; compound concentrations: 100 nM and 1000 nM (sheet 'Samples'), CATDS: 5.8254455151346002E-2; n = 1
[12] = system: SRC; conditions: read-out: apparent Kd; compound concentrations: 100 nM and 1000 nM (sheet 'Samples'), CATDS: 5.8386134416648999E-2; n = 1
[13] = system: TNK1; conditions: read-out: apparent Kd; compound concentrations: 100 nM and 1000 nM (sheet 'Samples'), CATDS: 8.7272147556640506E-2; n = 1
[14] = system: TNK2; conditions: read-out: apparent Kd; compound concentrations: 100 nM and 1000 nM (sheet 'Samples'), CATDS: 6.9926040964812697E-2; n = 1
[15] = system: AKT3; conditions: read-out: apparent Kd; compound concentrations: 100 nM and 1000 nM (sheet 'Samples'), CATDS: 0.31242547502762402; n = 1
[16] = system: COX5A; conditions: read-out: apparent Kd; compound concentrations: 100 nM and 1000 nM (sheet 'Samples'), CATDS: 0.36000634537809301; n = 1
[17] = system: MAPKAPK2; conditions: read-out: apparent Kd, n = 1
[18] = system: MAP3K1; conditions: read-out: apparent Kd; compound concentrations:100 nM and 1000 nM (sheet 'Samples'); n = 1
[19] = system: NUAK2; conditions: read-out: apparent Kd; compound concentrations:100 nM and 1000 nM (sheet 'Samples'); n = 1
[20] = system: PLK1; conditions: read-out: apparent Kd; compound concentrations: 100 nM and 1000 nM (sheet 'Samples'), CATDS: 0.443689991043278; n = 1
[21] = system: MAPK10; conditions: read-out: apparent Kd; compound concentrations:100 nM and 1000 nM (sheet 'Samples'); n = 1
[22] = system: MTOR; conditions: read-out: apparent Kd, n = 1
[23] = system: MYLK3; conditions: read-out: apparent Kd; compound concentrations:100 nM and 1000 nM (sheet 'Samples'); n = 1
[24] = system: PIK3CA; conditions: read-out: apparent Kd, n = 1
[25] = system: PLK4; conditions: read-out: apparent Kd; compound concentrations:100 nM and 1000 nM (sheet 'Samples'); n = 1
[26] = system: PRKACG; conditions: read-out: apparent Kd; compound concentrations:100 nM and 1000 nM (sheet 'Samples'); n = 1
[27] = system: PRKAG2; conditions: read-out: apparent Kd, n = 1
[28] = system: SIK2; conditions: read-out: apparent Kd; compound concentrations:100 nM and 1000 nM (sheet 'Samples'); n = 1
[29] = system: TNIK; conditions: read-out: apparent Kd; compound concentrations:100 nM and 1000 nM (sheet 'Samples'); n = 1
[30] = system: AKT2; conditions: read-out: apparent Kd; compound concentrations: 100 nM and 1000 nM (sheet 'Samples'), CATDS: 0.161552341020717; n = 1
[31] = system: CDK6; conditions: read-out: apparent Kd; compound concentrations: 100 nM and 1000 nM (sheet 'Samples'), CATDS: 0.161106478670141; n = 1
[32] = system: MAP3K6; conditions: read-out: apparent Kd; compound concentrations: 100 nM and 1000 nM (sheet 'Samples'), CATDS: 0.18139897534285501; n = 1
[33] = system: TESK1; conditions: read-out: apparent Kd; compound concentrations: 100 nM and 1000 nM (sheet 'Samples'), CATDS: 0.16638994062749099; n = 1
[34] = system: ATR; conditions: read-out: apparent Kd; compound concentrations: 100 nM and 1000 nM (sheet 'Samples'), CATDS: 8.9801947735964505E-2; n = 1
[35] = system: T1, DJA1; conditions: read-out: apparent Kd; compound concentrations: 100 nM and 1000 nM (sheet 'Samples'), CATDS: 8.0242865429316204E-2; n = 1
T1 construct: gene DNAJA1

[36] = system: NLK; conditions: read-out: apparent Kd; compound concentrations: 100 nM and 1000 nM (sheet 'Samples'), CATDS: 7.3825275535159302E-2; n = 1
[37] = system: PIK3C2A; conditions: read-out: apparent Kd; compound concentrations: 100 nM and 1000 nM (sheet 'Samples'), CATDS: 6.5272193721358701E-2; n = 1
[38] = system: PTK6; conditions: read-out: apparent Kd; compound concentrations: 100 nM and 1000 nM (sheet 'Samples'), CATDS: 7.5402432247591605E-2; n = 1
[39] = system: RAB14; conditions: read-out: apparent Kd; compound concentrations: 100 nM and 1000 nM (sheet 'Samples'), CATDS: 6.8441155991484606E-2; n = 1
[40] = system: STK16; conditions: read-out: apparent Kd; compound concentrations: 100 nM and 1000 nM (sheet 'Samples'), CATDS: 0.118413696953623; n = 1
[41] = system: CDK16; conditions: read-out: apparent Kd; compound concentrations:100 nM and 1000 nM (sheet 'Samples'); n = 1
[42] = system: CDK17; conditions: read-out: apparent Kd; compound concentrations:100 nM and 1000 nM (sheet 'Samples'); n = 1
[43] = system: CDK2; conditions: read-out: apparent Kd; compound concentrations:100 nM and 1000 nM (sheet 'Samples'); n = 1
[44] = system: CLK4; conditions: read-out: apparent Kd; compound concentrations:100 nM and 1000 nM (sheet 'Samples'); n = 1
[45] = system: PAK4; conditions: read-out: apparent Kd; compound concentrations:100 nM and 1000 nM (sheet 'Samples'); n = 1
[46] = system: STK3; conditions: read-out: apparent Kd; compound concentrations:100 nM and 1000 nM (sheet 'Samples'); n = 1
[47] = system: STK4; conditions: read-out: apparent Kd; compound concentrations:100 nM and 1000 nM (sheet 'Samples'); n = 1
[48] = system: BMPR1B; conditions: read-out: apparent Kd; compound concentrations:100 nM and 1000 nM (sheet 'Samples'); n = 1
[49] = system: DDR1; conditions: read-out: apparent Kd; compound concentrations:100 nM and 1000 nM (sheet 'Samples'); n = 1
[50] = system: IRAK3; conditions: read-out: apparent Kd; compound concentrations:100 nM and 1000 nM (sheet 'Samples'); n = 1
[51] = system: MAPK14; conditions: read-out: apparent Kd; compound concentrations:100 nM and 1000 nM (sheet 'Samples'); n = 1
[52] = system: MAPK8; conditions: read-out: apparent Kd; compound concentrations:100 nM and 1000 nM (sheet 'Samples'); n = 1
[53] = compound concentrations:100 nM and 1000 nM (sheet 'Samples')

CC(C)(O)CCc1cccc(C(=O)c2cnn(-c3ccc(F)cc3)c2N)c1 [RO3200935-000] was tested, and the potency estimated from few doses ([1]; compound concentrations: 100 nM and 1000 nM (sheet 'Samples'), CATDS: 0.124711216224064) was 182 nM, the potency estimated from few doses [2] was 1310 nM and the potency estimated from few doses [3] was 862 nM. For the same molecule, the potency estimated from few doses [4] was 1180 nM, the potency estimated from few doses ([5]; compound concentrations: 100 nM and 1000 nM (sheet 'Samples'), CATDS: 5.4131734373928597E-2) was 1300 nM and the potency estimated from few doses ([6]; compound concentrations: 100 nM and 1000 nM (sheet 'Samples'), CATDS: 5.3024764927667702E-2) was 1400 nM. It also gave a potency estimated from few doses ([7]; compound concentrations: 100 nM and 1000 nM (sheet 'Samples'), CATDS: 4.8598107075800298E-2) of 1970 nM, a potency estimated from few doses ([8]; compound concentrations: 100 nM and 1000 nM (sheet 'Samples'), CATDS: 0.17871618509773601) of 101 nM and a potency estimated from few doses ([9]; compound concentrations: 100 nM and 1000 nM (sheet 'Samples'), CATDS: 0.16537945718140701) of 114 nM. For the same molecule, the potency estimated from few doses [10] was 105 nM, the potency estimated from few doses [11] was 1020 nM and the potency estimated from few doses [12] was 1020 nM. The potency estimated from few doses [13] was 366 nM and the potency estimated from few doses [14] was 615 nM.

FC(F)(F)c1cccc(-c2nn3ncccc3c2-c2ccnc(Nc3ccc4c(c3)OCCO4)n2)c1 [GW827102X] showed a potency estimated from few doses [15] of 2070 nM, a potency estimated from few doses [16] of 1560 nM and a potency estimated from few doses ([17]; compound concentrations: 100 nM and 1000 nM (sheet 'Samples'), CATDS: 0.330960581513286) of 1830 nM.

Work on C[C@@H](Oc1cc(-n2cnc3ccc(CN4CCN(C)CC4)cc32)sc1C(N)=O)c1ccccc1C(F)(F)F [GSK461364] yielded a potency estimated from few doses [1, 53] of 264 nM, a potency estimated from few doses [18] of 102 nM and a potency estimated from few doses [19] of 1280 nM. The potency estimated from few doses [8, 53] was 214 nM and the potency estimated from few doses [20] was 42.1 nM.

For COc1ccc2[nH]c3c4[nH]c5ccc(OC)cc5c4c4c(c3c2c1)C(=O)NC4=O [GW296115X], the potency estimated from few doses [1, 53] was 204 nM, the potency estimated from few doses [5, 53] was 543 nM and the potency estimated from few doses [21] was 1050 nM. For the same molecule, the potency estimated from few doses [22, 53] was 741 nM, the potency estimated from few doses [23] was 834 nM and the potency estimated from few doses [24, 53] was 254 nM. It also gave a potency estimated from few doses [25] of 581 nM, a potency estimated from few doses [26] of 655 nM and a potency estimated from few doses [9, 53] of 1550 nM. For the same molecule, the potency estimated from few doses [27, 53] was 1670 nM, the potency estimated from few doses [28] was 923 nM and the potency estimated from few doses [29] was 1700 nM.

Work on CC(C)(C)c1ccc(C(=O)Nc2cn3cc(-c4cccnc4)ccc3n2)cc1 [TPKI-58] yielded a potency estimated from few doses [30] of 1950 nM, a potency estimated from few doses [31] of 1970 nM and a potency estimated from few doses [32] of 1390 nM. It also gave a potency estimated from few doses ([24]; compound concentrations: 100 nM and 1000 nM (sheet 'Samples'), CATDS: 0.92567597438095595) of 17.7 nM and a potency estimated from few doses [33] of 1790 nM.

In the case of Fc1ccc(-c2ncn(CCCN3CCOCC3)c2-c2ccccn2)cc1 [SB-211742], the potency estimated from few doses ([1]; compound concentrations: 100 nM and 1000 nM (sheet 'Samples'), CATDS: 0.213303269988698) was 181 nM, the potency estimated from few doses [34] was 854 nM and the potency estimated from few doses [35] was 1130 nM. The potency estimated from few doses ([22]; compound concentrations: 100 nM and 1000 nM (sheet 'Samples'), CATDS: 0.10171258605148099) was 648 nM, the potency estimated from few doses [36] was 1420 nM and the potency estimated from few doses [37] was 2110 nM. The potency estimated from few doses ([24]; compound concentrations: 100 nM and 1000 nM (sheet 'Samples'), CATDS: 0.22105458504596001) was 172 nM, the potency estimated from few doses ([27]; compound concentrations: 100 nM and 1000 nM (sheet 'Samples'), CATDS: 7.5904360676084706E-2) was 1310 nM and the potency estimated from few doses [38] was 1330 nM. It also gave a potency estimated from few doses [39] of 1790 nM and a potency estimated from few doses [40] of 479 nM.

Molecule COc1cc(F)c(F)cc1C(=O)c1cnc(NC2CCN(S(C)(=O)=O)CC2)nc1N [RO4595655-000] has a potency estimated from few doses [1, 53] of 157 nM, a potency estimated from few doses [41] of 1510 nM and a potency estimated from few doses [42] of 1840 nM. It also gave a potency estimated from few doses [43] of 1210 nM, a potency estimated from few doses [44] of 1430 nM and a potency estimated from few doses [45] of 1340 nM. For the same molecule, the potency estimated from few doses [46] was 2300 nM and the potency estimated from few doses [47] was 1690 nM.

In the case of CCn1c(=O)c(Oc2ccc(F)cc2F)cc2cnc(NC3CCOCC3)nc21 [RO4367438-000], the potency estimated from few doses [1, 53] was 238 nM, the potency estimated from few doses [48] was 867 nM and the potency estimated from few doses [49] was 1510 nM. The potency estimated from few doses [50] was 1240 nM, the potency estimated from few doses [21] was 45.1 nM and the potency estimated from few doses [6, 53] was 89.8 nM. It also gave a potency estimated from few doses [51] of 2.49 nM, a potency estimated from few doses [52] of 153 nM and a potency estimated from few doses [7, 53] of 46.5 nM. The potency estimated from few doses [17, 53] was 8.81 nM, the potency estimated from few doses [8, 53] was 13.5 nM and the potency estimated from few doses [9, 53] was 128 nM.
